About 7,900 targets were measured; listed, in parts, are those with a hit and a random draw of the rest. About 0.6% of all pairs of compound and target were hits. Values without a mark were called inactive.
What was measured:
Assay in all cases: log2 fold change, soluble protein after heating vs DMSO (PISA); higher = thermal stabilisation; K562 cells, 10 uM, 30 min; active = over 0.2 and 3.5 SD of the protein, either way, in both replicates (recomputed)
[1] = compound: C#Cc1cccc(Nc2ncnc3cc(OCCOC)c(OCCOC)cc23)c1 [erlotinib]
Method in brief: (§1)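 Values are thermal stability changes relative to control samples and are taken from duplicates. They are stated as log2 fold changes. Before quantification by TMTpro 16plex LC-MS/MS with equalised channel sums, K562 cells at 2×10^6 cells/mL were treated with 10 μM compound for 30 min, heated in aliquots for 3 min across 48°C-58°C, pooled, extracted in PBS with 0.5% NP-40 at 4°C, and centrifuged at 21,000xg for 90 min to give the soluble supernatant.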

[2] = compound: C/C(=N\NC(=O)C1=CC(=CC=C1)S(=O)(=O)N2CCOCC2)/C3=C(C=CC(=C3)Cl)O
Method in brief: as §1

[3] = compound: C1=CC(=C(C=C1Cl)C2=NC3=NC=CN=C3C(=N2)NC4=CC=NC=C4)F
Method in brief: as §1

[4] = compound: C1=CC(=CC=C1C2=NC3=C(N2)C=C(C=C3)C(=O)N)OC4=CC=C(C=C4)Cl
Method in brief: as §1

[5] = compound: C1=CC2=C(C=CC(=C2)/C=C\3/C(=O)NC(=NCC4=CC=CS4)S3)N=C1
Method in brief: as §1

[6] = compound: C1=CC2=NC=CN=C2C=C1/C=C/3\C(=O)NC(=O)S3
Method in brief: as §1

[7] = compound: C1=CC=C(C=C1)C2=NC(=C(N2)C3=CC=NC=C3)C4=CC(=C(C=C4)Cl)O
Method in brief: as §1

[8] = compound: C1=CC=C2C(=C1)C3=NNC4=CC=CC(=C43)C2=O
Method in brief: as §1

[9] = compound: C1CCN(C1)C(=O)NC2=CC=CC(=C2)NC3=NC=C(C(=N3)NCCC4=CN=CN4)Br
Method in brief: as §1

[10] = compound: C1CN(CCC1(CC2=CC=C(C=C2)Cl)N)C3=NC=NC4=C3C=CN4
Method in brief: as §1

[11] = compound: C1COCCN1CCN2C3=CC=CC=C3N=C2NC(=O)C4=CC(=CC=C4)[N+](=O)[O-] [IRAK-1-4 Inhibitor I]
Method in brief: as §1

[12] = compound: C=CC(=O)N1CCC[C@@H](n2nc(-c3ccc(Oc4ccccc4)cc3)c3c(N)ncnc32)C1 [ibrutinib]
Method in brief: as §1

[13] = compound: CC(=O)c1cnc2ccc(-c3cc(Cl)c(O)c(Cl)c3)nc2c1N[C@H]1CC[C@H](CN(C)C)CC1
Method in brief: as §1

[14] = compound: CC(C)(C)Cn1c(N)nc2ccc(-c3[nH]c(C(C)(C)C)nc3-c3ccc(F)cc3)nc21 [ralimetinib]
Method in brief: as §1

[15] = compound: CC(C)(O)CC(=O)NCCn1ccc2ncnc(Nc3ccc(Oc4cccc(C(F)(F)F)c4)c(Cl)c3)c21
Method in brief: as §1

[16] = compound: CC(C)C1=C2N=C(C=C(N2N=C1)NCC3=CC=CC=C3)NCCCCCCN
Method in brief: as §1

[17] = compound: CC(C)C[C@@H](C=O)NC(=O)[C@H](CC(C)C)NC(=O)[C@H](CC(C)C)NC(=O)OCc1ccccc1
Method in brief: as §1

[18] = compound: CC(C)N(C[C@H]1O[C@@H](n2cnc3c(N)ncnc32)[C@H](O)[C@@H]1O)[C@H]1C[C@@H](CCc2nc3cc(C(C)(C)C)ccc3[nH]2)C1 [pinometostat]
Method in brief: as §1

[19] = compound: CC1=C(C(CC(=O)N1)C2=CC=C(C=C2)C(F)(F)F)C(=O)NC3=C(C=C4C(=C3)C=NN4)F
Method in brief: as §1

[20] = compound: CC1=C(C2=C(C=C1)C(=O)C3=CC=CC=C3N2CCCN)C
Method in brief: as §1

Sequence of UniProt P19784 (P19784 whole entry, looked up): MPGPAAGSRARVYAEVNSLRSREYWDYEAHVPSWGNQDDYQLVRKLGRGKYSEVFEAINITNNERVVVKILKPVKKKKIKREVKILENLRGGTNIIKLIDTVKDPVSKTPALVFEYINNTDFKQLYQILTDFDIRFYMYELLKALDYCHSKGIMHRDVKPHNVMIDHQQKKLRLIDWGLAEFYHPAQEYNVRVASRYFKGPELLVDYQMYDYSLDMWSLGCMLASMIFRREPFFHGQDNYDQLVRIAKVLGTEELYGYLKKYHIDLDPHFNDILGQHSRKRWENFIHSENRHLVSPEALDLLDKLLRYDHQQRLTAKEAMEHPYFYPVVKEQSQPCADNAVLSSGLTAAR
Sequence of UniProt Q9UHN6 (Q9UHN6 whole entry, looked up): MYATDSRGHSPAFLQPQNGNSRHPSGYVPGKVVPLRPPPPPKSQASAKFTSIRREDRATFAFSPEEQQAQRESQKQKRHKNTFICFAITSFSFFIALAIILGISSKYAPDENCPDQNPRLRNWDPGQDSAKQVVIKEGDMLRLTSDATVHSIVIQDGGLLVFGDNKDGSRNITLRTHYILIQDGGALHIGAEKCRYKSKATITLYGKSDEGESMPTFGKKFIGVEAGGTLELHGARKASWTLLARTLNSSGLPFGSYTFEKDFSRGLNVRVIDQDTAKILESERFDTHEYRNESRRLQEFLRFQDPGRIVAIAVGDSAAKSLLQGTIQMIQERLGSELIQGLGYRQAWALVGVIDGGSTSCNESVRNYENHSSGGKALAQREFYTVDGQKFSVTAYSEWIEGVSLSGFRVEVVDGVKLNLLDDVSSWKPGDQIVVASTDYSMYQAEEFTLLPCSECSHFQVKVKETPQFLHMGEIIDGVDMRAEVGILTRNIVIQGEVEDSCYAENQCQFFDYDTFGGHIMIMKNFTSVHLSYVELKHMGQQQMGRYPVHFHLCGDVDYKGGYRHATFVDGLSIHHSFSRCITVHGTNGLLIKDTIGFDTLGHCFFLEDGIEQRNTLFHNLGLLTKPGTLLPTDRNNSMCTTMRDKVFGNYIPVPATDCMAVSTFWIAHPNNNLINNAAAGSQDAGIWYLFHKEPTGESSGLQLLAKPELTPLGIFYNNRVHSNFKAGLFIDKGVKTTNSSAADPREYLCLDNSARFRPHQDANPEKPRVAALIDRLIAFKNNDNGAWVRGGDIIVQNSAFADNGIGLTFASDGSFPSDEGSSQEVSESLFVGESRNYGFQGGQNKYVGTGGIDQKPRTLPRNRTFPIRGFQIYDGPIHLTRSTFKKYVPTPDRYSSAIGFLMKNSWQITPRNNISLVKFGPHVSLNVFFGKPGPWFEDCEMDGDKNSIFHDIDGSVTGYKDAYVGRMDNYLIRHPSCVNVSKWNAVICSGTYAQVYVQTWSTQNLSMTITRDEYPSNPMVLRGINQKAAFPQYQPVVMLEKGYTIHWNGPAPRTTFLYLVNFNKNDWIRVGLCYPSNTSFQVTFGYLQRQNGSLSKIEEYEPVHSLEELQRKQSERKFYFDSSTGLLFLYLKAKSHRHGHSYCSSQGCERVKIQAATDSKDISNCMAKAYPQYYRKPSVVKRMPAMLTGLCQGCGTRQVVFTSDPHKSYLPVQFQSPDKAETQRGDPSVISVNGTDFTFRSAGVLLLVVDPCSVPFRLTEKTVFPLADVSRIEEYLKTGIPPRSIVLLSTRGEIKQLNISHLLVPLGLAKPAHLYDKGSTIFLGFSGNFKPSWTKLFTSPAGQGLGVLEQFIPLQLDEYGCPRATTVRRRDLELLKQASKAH
Sequence of UniProt A5YKK6 (A5YKK6 whole entry, looked up): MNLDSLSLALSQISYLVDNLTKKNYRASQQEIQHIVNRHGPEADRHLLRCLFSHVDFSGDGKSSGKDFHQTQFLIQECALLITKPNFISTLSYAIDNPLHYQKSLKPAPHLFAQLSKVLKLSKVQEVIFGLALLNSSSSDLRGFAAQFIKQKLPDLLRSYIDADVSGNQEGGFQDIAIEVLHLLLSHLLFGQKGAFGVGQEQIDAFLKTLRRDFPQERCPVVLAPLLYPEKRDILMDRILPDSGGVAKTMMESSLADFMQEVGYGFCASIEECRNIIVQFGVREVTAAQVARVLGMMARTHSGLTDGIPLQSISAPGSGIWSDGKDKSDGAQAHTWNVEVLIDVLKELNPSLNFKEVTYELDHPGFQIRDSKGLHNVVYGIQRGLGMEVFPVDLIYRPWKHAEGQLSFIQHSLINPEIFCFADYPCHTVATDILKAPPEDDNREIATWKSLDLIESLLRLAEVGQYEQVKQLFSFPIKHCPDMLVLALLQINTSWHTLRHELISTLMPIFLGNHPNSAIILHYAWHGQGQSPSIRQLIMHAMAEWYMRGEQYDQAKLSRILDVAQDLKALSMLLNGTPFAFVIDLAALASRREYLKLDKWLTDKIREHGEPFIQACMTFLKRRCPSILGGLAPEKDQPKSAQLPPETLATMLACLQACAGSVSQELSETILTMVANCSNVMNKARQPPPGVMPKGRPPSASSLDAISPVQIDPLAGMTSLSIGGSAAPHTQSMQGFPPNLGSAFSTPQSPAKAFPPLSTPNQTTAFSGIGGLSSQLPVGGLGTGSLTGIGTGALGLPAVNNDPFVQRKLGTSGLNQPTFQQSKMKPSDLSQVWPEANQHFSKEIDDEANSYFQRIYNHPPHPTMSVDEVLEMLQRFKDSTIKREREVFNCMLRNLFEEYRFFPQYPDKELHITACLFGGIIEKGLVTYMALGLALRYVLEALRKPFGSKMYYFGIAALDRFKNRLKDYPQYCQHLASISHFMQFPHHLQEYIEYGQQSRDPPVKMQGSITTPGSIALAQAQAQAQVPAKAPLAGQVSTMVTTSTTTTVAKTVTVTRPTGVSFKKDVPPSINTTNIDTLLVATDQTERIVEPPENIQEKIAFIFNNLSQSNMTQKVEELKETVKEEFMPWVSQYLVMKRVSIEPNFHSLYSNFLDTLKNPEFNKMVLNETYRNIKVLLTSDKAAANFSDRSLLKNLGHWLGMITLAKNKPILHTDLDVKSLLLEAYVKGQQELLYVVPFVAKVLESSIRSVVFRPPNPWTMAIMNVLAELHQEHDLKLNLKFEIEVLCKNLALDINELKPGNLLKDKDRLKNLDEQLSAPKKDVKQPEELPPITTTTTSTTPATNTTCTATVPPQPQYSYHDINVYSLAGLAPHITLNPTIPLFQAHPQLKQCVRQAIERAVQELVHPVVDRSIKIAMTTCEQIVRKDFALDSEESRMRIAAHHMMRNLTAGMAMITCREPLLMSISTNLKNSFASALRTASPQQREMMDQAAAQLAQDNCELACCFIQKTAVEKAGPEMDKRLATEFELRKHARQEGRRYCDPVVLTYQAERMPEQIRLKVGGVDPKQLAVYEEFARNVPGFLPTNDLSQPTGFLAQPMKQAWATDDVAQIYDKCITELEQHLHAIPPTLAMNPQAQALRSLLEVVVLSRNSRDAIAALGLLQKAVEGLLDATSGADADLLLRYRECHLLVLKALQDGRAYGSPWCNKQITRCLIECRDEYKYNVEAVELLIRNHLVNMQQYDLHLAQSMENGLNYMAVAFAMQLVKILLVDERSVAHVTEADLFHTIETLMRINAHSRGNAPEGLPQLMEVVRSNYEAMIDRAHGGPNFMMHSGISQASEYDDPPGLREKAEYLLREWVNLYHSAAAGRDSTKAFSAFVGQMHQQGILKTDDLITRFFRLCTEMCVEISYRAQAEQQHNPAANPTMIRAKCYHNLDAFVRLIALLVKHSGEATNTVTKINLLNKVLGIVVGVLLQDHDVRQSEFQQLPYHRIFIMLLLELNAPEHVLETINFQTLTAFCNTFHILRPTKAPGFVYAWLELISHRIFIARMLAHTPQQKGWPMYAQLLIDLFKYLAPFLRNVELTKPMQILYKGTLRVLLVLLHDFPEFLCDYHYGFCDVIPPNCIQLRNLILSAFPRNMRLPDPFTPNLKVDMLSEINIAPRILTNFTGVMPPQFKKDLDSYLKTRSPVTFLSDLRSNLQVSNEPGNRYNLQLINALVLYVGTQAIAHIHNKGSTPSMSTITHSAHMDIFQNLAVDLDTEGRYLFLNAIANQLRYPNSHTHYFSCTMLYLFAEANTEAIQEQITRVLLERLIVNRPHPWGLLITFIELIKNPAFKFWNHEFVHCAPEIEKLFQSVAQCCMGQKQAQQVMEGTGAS
Sequence of UniProt P35219 (P35219 whole entry, looked up): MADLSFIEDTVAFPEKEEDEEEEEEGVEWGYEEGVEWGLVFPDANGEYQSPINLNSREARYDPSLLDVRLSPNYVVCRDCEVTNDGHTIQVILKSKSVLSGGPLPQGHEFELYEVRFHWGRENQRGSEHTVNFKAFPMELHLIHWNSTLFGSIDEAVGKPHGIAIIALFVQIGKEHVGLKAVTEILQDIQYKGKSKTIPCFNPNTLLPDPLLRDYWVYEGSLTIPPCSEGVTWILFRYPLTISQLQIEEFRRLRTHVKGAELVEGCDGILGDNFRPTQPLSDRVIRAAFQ
Sequence of UniProt P12277 (P12277 whole entry, looked up): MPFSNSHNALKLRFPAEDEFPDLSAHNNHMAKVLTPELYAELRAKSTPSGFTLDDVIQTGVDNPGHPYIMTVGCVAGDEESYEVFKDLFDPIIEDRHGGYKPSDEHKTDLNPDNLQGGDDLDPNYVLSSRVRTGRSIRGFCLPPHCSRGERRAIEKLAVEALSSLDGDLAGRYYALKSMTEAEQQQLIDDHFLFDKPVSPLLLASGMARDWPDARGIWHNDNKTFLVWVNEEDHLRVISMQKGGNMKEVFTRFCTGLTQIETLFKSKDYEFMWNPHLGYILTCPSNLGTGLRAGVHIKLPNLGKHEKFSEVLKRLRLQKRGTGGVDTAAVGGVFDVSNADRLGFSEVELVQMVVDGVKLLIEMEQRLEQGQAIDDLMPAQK
Sequence of UniProt P45973 (P45973 whole entry, looked up): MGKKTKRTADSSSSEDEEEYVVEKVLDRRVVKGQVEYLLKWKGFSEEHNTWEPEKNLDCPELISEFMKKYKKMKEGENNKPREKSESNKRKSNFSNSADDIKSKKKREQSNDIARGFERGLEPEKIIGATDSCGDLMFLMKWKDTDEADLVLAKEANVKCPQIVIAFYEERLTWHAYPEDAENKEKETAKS

Target	log2 fold change [1]	log2 fold change [2]	log2 fold change [3]	log2 fold change [4]	log2 fold change [5]	log2 fold change [6]	log2 fold change [7]	log2 fold change [8]	log2 fold change [9]	log2 fold change [10]	log2 fold change [11]	log2 fold change [12]	log2 fold change [13]	log2 fold change [14]	log2 fold change [15]	log2 fold change [16]	log2 fold change [17]	log2 fold change [18]	log2 fold change [19]	log2 fold change [20]
CEMIP2 (UniProt Q9UHN6)	0.076	0.018	-0.042	0.001	0.087	0.029	-0.071	-0.066	0.084	0.041	0	0.096	-0.045	-0.023	-0.026	0.122	0.11	-0.035	-0.211	0.057
CHKA (UniProt P35790)	0.012	-0.008	0.036	-0.018	0.001	-0.119	0.069	-0.188	0.005	-0.021	-0.034	0	0.085	0.006	0.057	0.113	0.019	0.088	-0.061	0.079
CKB (UniProt P12277)	0.011	0.045	0.052	0.035	0.018	-0.038	0.01	0.065	0.022	0.027	0.014	-0.024	-0.009	-0.01	-0.077	-0.045	0.021	-0.02	-0.014	0.059
CCNK isoform 4 (UniProt O75909)	0.079	0.006	-0.138	-0.016	-0.126	-0.013	-0.068	-0.077	0.047	-0.126	-0.143	0.02	-0.058	0.031	-0.007	-0.008	0.045	0.15	-0.046	-0.047
CBX5 (UniProt P45973)	-0.018	0.08	0	0.043	0.111	0.025	0.003	-0.028	-0.002	-0.015	-0.076	0.002	-0.102	-0.002	0.056	-0.067	-0.001	-0.058	-0.024	-0.545 (active)
CSNK2A2 (UniProt P19784)	-0.053	-0.08	0.046	-0.006	0.22 (active)	0.591 (active)	-0.038	0.185	0.034	-0.047	0.033	0.006	0.585 (active)	0.001	-0.065	0.026	-0.029	0.149	0.009	0.235 (active)
CCNB1 (UniProt P14635)	0.012	0.013	0.03	0.044	0.013	0.006	-0.016	0.002	-0.011	-0.018	0.035	-0.024	-0.221 (active)	-0.016	-0.005	-0.014	0.006	-0.018	-0.007	0.007
CRYM-AS1 (UniProt A6NIL9)	0.13	-0.214	0.027	0.23	0.089	-0.725	0.024	0.073	-0.27	0.108	0.13	0.172	-0.017	-0.063	-0.108	-0.088	0.168	0.054	0.038	-0.099
CA8 (UniProt P35219)	-0.045	0.051	0.092	-0.017	0.054	0.019	0.118	-0.02	-0.054	0.011	0.027	0.004	-0.091	0.033	-0.036	-0.056	0.011	-0.008	-0.021	-0.046
CNOT1 (UniProt A5YKK6)	0.013	0.102	-0.003	-0.007	0.035	0.001	0.014	-0.004	-0.009	-0.008	-0.07	-0.024	-0.029	0.028	-0.063	-0.101	0.039	0.027	0.009	0.063
C19orf53 (UniProt Q9UNZ5)	-0.161	-0.216	-0.52	0.079	-0.129	-0.011	-0.024	-0.028	0.053	-0.176	-0.136	0.031	0.12	0.201	0.043	0.013	0.126	0.32	0.079	-0.546
CPT1A (UniProt P50416)	-0.008	0.042	-0.111	0.008	-0.028	-0.096	0	0.081	-0.055	0.076	-0.163	-0.024	-0.103	0.05	0.049	0.195	-0.03	0.06	-0.109	-0.047
